Screening data as filed in PubChem.
Shown are actives, neighbours in structure and some others; about 8% of the full set was active somewhere.
HT1080-NT tox: kills 2HG-producing HT-1080-NT fibrosarcoma cells. AID 686970. HT-1080-NT fibrosarcoma viability, CellTiter-Glo ATP luminescence, 48 h. Potency, µM (series often up to 46.1 µM), usual class: cytotoxic. actives 1.6% (n = 360,000);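 also: NT is the 2HG producing partner of a matched IDH1 knockdown line; nearly all actives have a fitted effect of over 55% in size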
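A 48-hour cytotoxicity screen used HT-1080-NT cells plated 2 hours before compound delivery. ATP-based CellTiter-Glo luminescence measured viability, normalized to DMSO and no-cell controls.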
SW480 rerep: DNA re-replication induction in SW480 cells; AID 624297; actives 1.8% (n = 340,000); Potency, µM (top dose mostly 46.1 µM), usual class: activators; SW480 DNA re-replication, Hoechst DNA content imaging, 48 h; also: nearly all actives have a fitted effect of over 55% in size
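Hoechst fluorescence of nuclei (405 nm excitation, 500-530 nm emission) measured by plate-scanning imager after 48 hr compound exposure at 37 C; re-replication scored as increased number of nuclei with elevated intensity.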
MCF10A rerep: DNA re-replication induction in MCF 10a cells; Potency, µM (doses to about 46.1 µM), usual class: activators; MCF 10A DNA re-replication, Hoechst nuclear intensity, 48 h; AID 624296; actives 2.9% (n = 350,000); also: nearly all actives have a fitted effect of over 50% in size
KB-3-1 tox: KB-3-1 parental cell cytotoxicity; AID 1347075; Potency, µM (highest dose often 46.1 µM), hits mostly cytotoxic; actives 1.4% (n = 400,000); KB-3-1 viability, CellTiter-Glo ATP luminescence, 72 h; also: nearly all actives have a fitted effect of over 60% in size
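Parental KB-3-1 viability, qHTS format: 72 h compound exposure, 37 °C; CellTiter-Glo; media-only wells and DMSO plates as controls; concentration-effect fits on corrected data.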
HT1080 IDH1KD tx: HT-1080 IDH1 knockdown cell toxicity (counter line); HT-1080 IDH1 knockdown viability, ATP luminescence, 48 h; Potency, µM (top dose mostly 46.1 µM), hits mostly cytotoxic; actives 2% (n = 360,000)
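Using the IDH1-knockdown HT-1080 line run in the same batch and compound series as the NT line, viability after 48 h at 37 °C was determined by CellTiter-Glo luminescence and expressed as % activity.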
KB-V1 cytotox: KB-V1 MDR subline cytotoxicity. KB-V1 MDR cells viability, CellTiter-Glo, 72 h. Potency, µM (top dose mostly 46.1 µM), most hits filed as cytotoxic. actives 3.4% (n = 400,000); also: nearly all actives have a fitted effect of over 60% in size
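Cytotoxicity via CellTiter-Glo luminescence after 72 h compound exposure at 37 degrees C. Cells: drug-selected KB-V1 line, DMEM phenol-red free plus 10% FBS. Compounds tested at multiple concentrations; normalized data fitted to concentration-effect curves.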
Hits are given with their value; ! = not active in a repeat; [ ] = remark or other dose. Calls follow the shape of the dose curve; as a rule, active = well fitted curve in the direction sought with a large enough effect; inconclusive = small, poorly fitted or top-dose-only effect, or another doubt; inactive = no such curve, though single readings can be large; an effect the other way counts as inactive or inconclusive.

For O=c1cc(O)c2c([nH]1)CCC2 the results were KB-3-1 tox inconclusive and KB-V1 cytotox inactive.
CN(C)/C=C/C(=O)c1ccc2noc(-c3ccccc3)c2c1 was read as HT1080-NT tox inconclusive, SW480 rerep inactive, MCF10A rerep 21µM, KB-3-1 tox inactive, HT1080 IDH1KD tx inactive and KB-V1 cytotox inconclusive.
Screening O=C(NCCc1ccccc1)C(c1cccs1)N(C(=O)CCl)c1ccc(Cl)cc1 (centres undefined) returned HT1080-NT tox 3.7µM, SW480 rerep 10µM, MCF10A rerep 12µM, KB-3-1 tox inconclusive, HT1080 IDH1KD tx 1.6µM and KB-V1 cytotox inconclusive.
For CCCCOC(=O)c1ccc(NC(=O)C(=O)CC(=O)c2ccc(OC)cc2)cc1 the results were HT1080-NT tox inactive, SW480 rerep inactive, MCF10A rerep 14.6µM, KB-3-1 tox inconclusive, HT1080 IDH1KD tx inactive and KB-V1 cytotox inconclusive.
Screening O=S1(=O)N=C(Oc2cccc(C(F)(F)F)c2)c2ccccc21 returned KB-3-1 tox inconclusive and KB-V1 cytotox inactive.
For Cc1cccc(N(C)C(=O)c2cc3cc4ccc(C)cc4nc3o2)c1 the results were HT1080-NT tox inconclusive, SW480 rerep inconclusive, MCF10A rerep 10µM, KB-3-1 tox inconclusive, HT1080 IDH1KD tx 13µM and KB-V1 cytotox 12µM.
`COc1cc(-c2cnc3c(NC=O)cc(-c4cccnc4)cn23)cc(OC)c1OC` gave HT1080-NT tox inconclusive, KB-3-1 tox 10µM, HT1080 IDH1KD tx inconclusive and KB-V1 cytotox 13µM.
For C=Cc1ccc(Cn2c(C(=O)O)c(CNC3CCCCC3)c3ccc(OC)cc32)cc1 the results were KB-3-1 tox inactive and KB-V1 cytotox inactive.
CCOc1cccc(-c2nnc3sc(-c4cc(OC)c(OC)c(OC)c4)nn23)c1 was read as HT1080-NT tox inactive, SW480 rerep inconclusive, MCF10A rerep inconclusive, KB-3-1 tox inconclusive, HT1080 IDH1KD tx inactive and KB-V1 cytotox 8.2µM.
Screening O=C(NCc1ccc(Cl)cc1)N1CCN(Cc2ccccc2)CC1 returned HT1080-NT tox inactive, SW480 rerep inactive, MCF10A rerep inactive, KB-3-1 tox inconclusive, HT1080 IDH1KD tx inconclusive and KB-V1 cytotox 16µM.
Screening COc1cccc(C(=O)Nc2nc(-c3nnn(-c4cccc(Cl)c4C)c3C)ns2)c1 returned KB-3-1 tox 14.6µM and KB-V1 cytotox inactive.
For CCOC(=O)C(CC)N1CCN(Cc2ccc(F)cc2)C(=O)C1=O (centres undefined) the results were KB-3-1 tox inactive and KB-V1 cytotox inactive.
For C#CCOCCOCCOCCNc1nc(N2CCN(C(=O)CCCCCCCCCCNC(=O)[C@H](CCCCN)n3cc(C)nn3)CC2)nc(N2CCN(C(=O)CCCCCCCCCCNC(=O)[C@@H]([C@H](C)O)n3cc(C)nn3)CC2)n1 the results were HT1080-NT tox 10µM, SW480 rerep inactive, MCF10A rerep inconclusive, KB-3-1 tox 21µM, HT1080 IDH1KD tx inconclusive and KB-V1 cytotox inconclusive.
`C=C(NCc1ccccc1)c1ccccc1O` gave SW480 rerep inactive and MCF10A rerep inactive.
For O=C(CCN1C(=O)/C(=C/c2ccccc2Cl)SC1=S)N1CCCC1 the results were HT1080-NT tox inconclusive, SW480 rerep 14.6µM, MCF10A rerep inconclusive, KB-3-1 tox inconclusive, HT1080 IDH1KD tx inconclusive and KB-V1 cytotox inconclusive.
For O=C(CCN1C(=O)/C(=C/c2ccccc2Cl)SC1=S)N1CCOCC1 the results were HT1080-NT tox inactive, SW480 rerep inconclusive, MCF10A rerep 23.1µM and HT1080 IDH1KD tx inactive.
For COc1ccc(-c2cc(=O)oc3c(C)c(O)c(CN(C)C)cc23)cc1 the results were HT1080-NT tox inactive, SW480 rerep inactive, MCF10A rerep inactive, KB-3-1 tox inactive, HT1080 IDH1KD tx inactive and KB-V1 cytotox 2.3µM.
CCOC(=O)c1c(NC(=O)c2c(-c3ccccc3)noc2C)sc(C)c1-c1ccccc1 was read as HT1080-NT tox inactive, SW480 rerep inconclusive, MCF10A rerep inconclusive, KB-3-1 tox 2.1µM, HT1080 IDH1KD tx inconclusive and KB-V1 cytotox 6.5µM.
For CCCC(=O)Nc1ccc(C(=O)NCCc2ccc(F)cc2)cc1 the results were HT1080-NT tox inactive, SW480 rerep inactive, MCF10A rerep inactive, KB-3-1 tox inactive, HT1080 IDH1KD tx inactive and KB-V1 cytotox 15µM.
Screening CCCN(CCC)C(=O)Cn1c(=O)n(-c2ccc(CC)cc2)c(=O)c2c3c(sc21)CCC3 returned KB-3-1 tox inactive and KB-V1 cytotox inactive.
COCCN=C1N[C@@H](c2ccc(Br)cc2)C(C(=O)OC)=C(C)N1Cc1ccccc1 was read as HT1080-NT tox 23µM, SW480 rerep inactive, MCF10A rerep inactive, KB-3-1 tox inactive, HT1080 IDH1KD tx inactive and KB-V1 cytotox inactive.
`Cc1cc(C)cc(Nc2ccc([N+](=O)[O-])nc2[N+](=O)[O-])c1` gave HT1080-NT tox inactive, SW480 rerep inactive, MCF10A rerep inactive, KB-3-1 tox inactive, HT1080 IDH1KD tx inactive and KB-V1 cytotox inactive.
`O=c1[nH]ncc(N/N=C\c2cccnc2)c1Cl` gave HT1080-NT tox inactive, SW480 rerep inactive, MCF10A rerep inactive, KB-3-1 tox inactive, HT1080 IDH1KD tx inactive and KB-V1 cytotox inconclusive.
`COc1cc(/C=N/O)cc(Br)c1OC` gave HT1080-NT tox inactive, SW480 rerep inactive, MCF10A rerep inactive, KB-3-1 tox inactive, HT1080 IDH1KD tx inactive and KB-V1 cytotox inactive.
CCc1sc(-c2cc3ccc(O)cc3oc2=O)nc1-c1ccc(C)cc1 was read as KB-3-1 tox inactive and KB-V1 cytotox inconclusive.
For CNc1nc(NCC2CCCCC2)c2sccc2n1 the results were HT1080-NT tox 23µM, KB-3-1 tox inactive, HT1080 IDH1KD tx 23µM and KB-V1 cytotox inactive.
Screening C#CCN(C[C@@H]1[C@@H](OC(=O)NCc2ccccc2F)[C@@H](OC(=O)NCc2ccccc2F)Cn2c(=O)n(CCCCCC)c(=O)n21)S(=O)(=O)c1ccc(C)cc1 returned HT1080-NT tox inactive, KB-3-1 tox inactive, HT1080 IDH1KD tx inactive and KB-V1 cytotox inactive.
CC(=O)Nc1ccc(NS(=O)(=O)c2c(C)nc3sccn3c2=O)cc1 was read as KB-3-1 tox inactive and KB-V1 cytotox inactive.
For OB(O)c1csc2ccccc12 the results were KB-3-1 tox inactive and KB-V1 cytotox inactive.
CC1=C(C(=O)N(C)C)CC(CC(=O)NCCCCc2ccccc2)C(=O)N1CCC1=CCCCC1 (centres undefined) was read as HT1080-NT tox inactive, KB-3-1 tox inactive, HT1080 IDH1KD tx inactive and KB-V1 cytotox inactive.
